# Legend:
# Settings in all cases: concentration: 1 μM,replicates: in singlicate; n = 1
# TNNI3K = system: TNNI3K
# TRKA = system: T1, TRKA
# T1 construct: gene NTRK1
# TRKB = system: TRKB
# TRKC = system: T2, TRKC
# T2 construct: gene NTRK3
# TRPM6 = system: TRPM6
# TSSK1B = system: TSSK1B
# TSSK3 = system: TSSK3
# TTK = system: TTK
# TXK = system: TXK
# [1] = system: TYK2(JH1domain-catalytic)
# [2] = system: TYK2(JH2domain-pseudokinase)
# TYRO3 = system: TYRO3
# ULK1 = system: ULK1
# ULK2 = system: ULK2
# ULK3 = system: ULK3
# VEGFR2 = system: T3, VEGFR2
# T3 construct: gene KDR
# VPS34 = system: T4, VPS34
# T4 construct: gene PIK3C3
# VRK2 = system: VRK2
# WEE1 = system: WEE1
# WEE2 = system: WEE2
# 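Note: KINOMEscan kinase panel screen.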
SMILES,%Inh (TNNI3K) [%],%Inh (TRKA) [%],%Inh (TRKB) [%],%Inh (TRKC) [%],%Inh (TRPM6) [%],%Inh (TSSK1B) [%],%Inh (TSSK3) [%],%Inh (TTK) [%],%Inh (TXK) [%],%Inh [1] [%],%Inh [2] [%],%Inh (TYRO3) [%],%Inh (ULK1) [%],%Inh (ULK2) [%],%Inh (ULK3) [%],%Inh (VEGFR2) [%],%Inh (VPS34) [%],%Inh (VRK2) [%],%Inh (WEE1) [%],%Inh (WEE2) [%]
CC(C)S(=O)(=O)N1CCN(Cc2ccc3c(c2)nc(NC(=O)c2ccsc2)n3C[C@H](O)c2ccccc2)CC1 [GW635815],8,100,94.2,95.5,18,5,16,29,0,66,8,31,82,60,92.1,3,18,11,29,6
CCNCC(Cc1ccccc1)NC(=O)c1cc(Br)c(-c2ccnc3[nH]ccc23)s1.Cl.Cl (stereo not shown) [GSK1383280],11,90,77,50,8,60,13,67,0,46,10,0,0,0,8,36,0,0,0,7
CC(=O)Nc1nc2cnc(Nc3cc(NC(=O)c4cccc(CC(C)(C)C#N)c4)ccc3C)nc2s1,57,0,0,7,2,19,1,12,1,0,28,0,30,0,11,63,11,0,0,15
C[C@@H]1CCN(C(=O)N2CCCC2)C[C@@H]1N(C)c1ncnc2[nH]ccc12,18,85,55,26,4,5,4,89,4,100,0,0,36,46,70,49,0,0,0,0
CN(c1ccccc1CNc1nc(Nc2ccc3c(c2)CC(=O)N3)ncc1C(F)(F)F)S(C)(=O)=O,0,99.2,94.7,89,0,12,0,99.5,0,88,0,0,71,69,40,28,0,0,0,0
COc1cc2c(Nc3ccc(NC(=O)c4ccccc4)cc3)ncnc2cc1OCCCN1CCOCC1 [GSK301329],9,84,0,0,23,0,16,50,4,2,0,13,7,0,13,6,2,0,19,9
COc1cc2ncn(-c3cc(OCC4CCCCC4)c(C(N)=O)s3)c2cc1OC [GSK204559],5,31,0,0,13,0,3,30,0,12,15,0,9,0,25,4,20,0,0,25
CCOC(=O)N1CCC(n2cnc(-c3ccc(F)cc3)c2-c2ccnc(N)n2)CC1 [SB-219952],0,42,34,24,4,0,12,0,16,48,67,20,4,26,8,3,35,27,0,0
CN1CCN(CCNc2nc3cc(Oc4ccc(NC(=O)Nc5cc(C(F)(F)F)ccc5F)cc4)ccc3[nH]2)CC1.Cl.Cl [GW768504],0,0,0,0,0,8,0,41,0,0,0,0,0,0,0,58,17,0,8,2
COc1cccc(CNC(=O)NC2CCN(c3ccnc(Nc4cc(OC)c(OC)c(OC)c4)n3)C2)c1 (stereo not shown) [GSK1379765],0,52,7,55,0,0,18,22,0,54,43,0,0,0,90,13,0,0,30,9
CS(=O)(=O)c1cccc(CNc2nc(Nc3ccc4c(c3)[C@@H]3C[C@@H]4CNC3=O)ncc2C(F)(F)F)c1,0,99.2,96.8,90.4,0,0,6,99.8,28,94.7,0,0,89,77,99.9,98.1,0,37,2,30
c1ccc(Oc2ccc(Nc3ccnc4ccc(-c5ccccn5)cc34)cc2)cc1 [GW407034],0,0,15,9,27,27,19,1,27,7,15,0,49,0,5,0,0,0,15,0
Cn1cc(-c2cccc3c(N)c(C(N)=O)nnc23)cn1,5,24,0,0,35,0,0,1,0,19,80,0,23,14,21,13,46,1,3,18
C[C@@H](Oc1cc(-n2cnc3ccc(-c4ccncc4)cc32)sc1C(N)=O)c1ccccc1Cl [GSK483724],6,57,7,18,34,29,17,34,11,18,42,0,6,0,7,8,96.4,0,46,1
C[C@@H](Oc1cc(-n2cnc3cc(-c4ccncc4)ccc32)sc1C(N)=O)c1ccccc1Cl [GSK479719],29,66,52,50,0,34,13,2,0,25,46,15,32,3,18,40,32,0,1,0
Cn1ccc2ncnc(Oc3ccc(NC(=O)Nc4cc(C(C)(C)C)on4)c(Cl)c3)c21,90.7,96.1,96.4,99.1,0,0,3,2,0,7,26,28,8,11,16,97.5,16,19,0,23
C[C@@H]1CNc2c(sc3ccc4nc(-c5ccncc5)ccc4c23)C(=O)N1,0,0,0,0,0,33,2,16,0,46,59,0,26,27,0,13,0,0,0,0
Cn1ccc2ncnc(Oc3ccc(NC(=O)Nc4ccnc(C(F)(F)F)c4)c(Cl)c3)c21,58,5,0,27,0,0,0,0,0,0,0,0,0,0,0,98.5,0,0,0,30
O=C(Nc1n[nH]c2cc(-c3ccco3)ccc12)C1CC1 [SB-737447],0,57,19,32,0,0,0,18,0,21,0,0,11,0,20,6,16,0,0,2
Cl.c1ccc(Oc2ccc(Nc3ccnc4cc(-c5ccc(CN6CCNCC6)o5)ccc34)cc2)nc1 [GW567142],0,98.7,0,15,50,0,5,0,11,3,10,0,0,16,0,25,0,0,8,0
